Results taken from PubChem BioAssay (NCI).
This is part of a sample that, as a whole, favours compounds with a hit. Of some 83,000 tested, about 20% had one in any assay.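 Step 1: grow cells in 96-well plates. Step 2: add test compound at a single concentration. Step 3: incubate 48 h. Step 4: record percent growth.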 A number with no mark means an inactive call. Active and inactive are the calls of the source. The calls were made as follows: active = growth percent below 10; inactive = the rest.

Legend:
Assay in all cases: NCI-60 one-dose screen, 48 h (100 = growth as untreated, 0 = no growth, -100 = all killed)
Details in all cases: 10 µM unless noted
DU-145 prostate = system: DU-145 prostate
K-562 leukemia = system: K-562 leukemia
MALME-3M melanoma = system: MALME-3M melanoma
MDA-MB-231 breast = system: MDA-MB-231 breast
RXF 393 renal = system: RXF 393 renal
SF-268 CNS = system: SF-268 CNS
SF-295 CNS = system: SF-295 CNS
SF-539 CNS = system: SF-539 CNS
UACC-257 melanoma = system: UACC-257 melanoma
M14 melanoma = system: M14 melanoma
HCT-15 colon = system: HCT-15 colon
HT29 colon = system: HT29 colon
SNB-75 CNS = system: SNB-75 CNS
SNB-19 CNS = system: SNB-19 CNS
U251 CNS = system: U251 CNS
PC-3 prostate = system: PC-3 prostate
SK-MEL-5 melanoma = system: SK-MEL-5 melanoma
LOX IMVI melanoma = system: LOX IMVI melanoma
SK-MEL-28 melanoma = system: SK-MEL-28 melanoma
UACC-62 melanoma = system: UACC-62 melanoma

O=C1C2C(C(=O)[N]1[Hg][c]1cccs1)C1(Cl)C(Cl)=C(Cl)C2(Cl)C1(Cl)Cl (stereo not given)
growth (DU-145 prostate): 53.8%
growth (K-562 leukemia): -2.45% (active)
growth (MALME-3M melanoma): -63.7% (active)
growth (MDA-MB-231 breast): -56.2% (active)
growth (RXF 393 renal): -83.5% (active)
growth (SF-268 CNS): 32.3%
growth (SF-295 CNS): 58.3%
growth (SF-539 CNS): 12.6%
growth (UACC-257 melanoma): -50.8% (active)
growth (M14 melanoma): -57.9% (active)
growth (HCT-15 colon): -76.8% (active)
growth (HT29 colon): 8.75% (active)
growth (SNB-75 CNS): 59.5%
growth (SNB-19 CNS): 51.5%
growth (U251 CNS): -67.6% (active)
growth (PC-3 prostate): 33.4%
growth (SK-MEL-5 melanoma): 24%
growth (LOX IMVI melanoma): -90.7% (active)
growth (SK-MEL-28 melanoma): -76.9% (active)

O=C(CC1(O)C(=O)Nc2ccc(Br)cc21)c1ccc(C(=O)NCC2CCC3(CC2)OOC2(CCCCC2)OO3)cc1 (stereo not given)
growth (DU-145 prostate): 59.1%
growth (K-562 leukemia): -61% (active)
growth (MALME-3M melanoma): -7.48% (active)
growth (MDA-MB-231 breast): 56.8%
growth (RXF 393 renal): 69.5%
growth (SF-268 CNS): 47.8%
growth (SF-295 CNS): 69.1%
growth (SF-539 CNS): 55%
growth (UACC-257 melanoma): 49.4%
growth (M14 melanoma): 61.6%
growth (HCT-15 colon): 54.2%
growth (HT29 colon): 47.2%
growth (SNB-75 CNS): 64.6%
growth (SNB-19 CNS): 61.4%
growth (U251 CNS): 11.8%
growth (PC-3 prostate): 38.9%
growth (UACC-62 melanoma): 54.6%
growth (LOX IMVI melanoma): 32.6%
growth (SK-MEL-28 melanoma): 73.3%

CC(C)(NC(=O)O[C@@H]1CN2CCC1CC2)c1csc(-c2ccc(F)cc2)n1
growth (DU-145 prostate): 112%
growth (K-562 leukemia): 94.5%
growth (MALME-3M melanoma): 97.1%
growth (MDA-MB-231 breast): 102%
growth (RXF 393 renal): 105%
growth (SF-268 CNS): 88.7%
growth (SF-295 CNS): 101%
growth (SF-539 CNS): 95.3%
growth (UACC-257 melanoma): 102%
growth (M14 melanoma): 84.9%
growth (HCT-15 colon): 102%
growth (HT29 colon): 104%
growth (SNB-75 CNS): 67.2%
growth (SNB-19 CNS): 97.9%
growth (PC-3 prostate): 99.5%
growth (SK-MEL-5 melanoma): 99.2%
growth (UACC-62 melanoma): 87.9%
growth (LOX IMVI melanoma): 90.5%

Fc1ccc(N2COOC3(OOC2)C2CC4CC(C2)CC3C4)cc1
growth (DU-145 prostate): 90.8%
growth (K-562 leukemia): 26.7%
growth (MALME-3M melanoma): 106%
growth (MDA-MB-231 breast): 95.5%
growth (RXF 393 renal): 115%
growth (SF-268 CNS): 91.5%
growth (SF-295 CNS): 87.5%
growth (SF-539 CNS): 82.5%
growth (UACC-257 melanoma): 89.6%
growth (M14 melanoma): 89.5%
growth (HCT-15 colon): 88.6%
growth (HT29 colon): 102%
growth (SNB-19 CNS): 95.5%
growth (U251 CNS): 97.1%
growth (PC-3 prostate): 90.4%
growth (SK-MEL-5 melanoma): 101%
growth (UACC-62 melanoma): 76.5%
growth (LOX IMVI melanoma): -82.2% (active)

O=C(CC1(O)C(=O)N(Cc2ccccc2)c2ccccc21)c1ccc(C(=O)NCC2CCC3(CC2)OOC2(CCCCC2)OO3)cc1 (stereo not given)
growth (DU-145 prostate): -100% (active)
growth (K-562 leukemia): -48.3% (active)
growth (MALME-3M melanoma): -73% (active)
growth (MDA-MB-231 breast): -65.8% (active)
growth (RXF 393 renal): -81% (active)
growth (SF-268 CNS): -62% (active)
growth (SF-295 CNS): 10.7%
growth (SF-539 CNS): -83.2% (active)
growth (UACC-257 melanoma): -21% (active)
growth (M14 melanoma): 13.1%
growth (HCT-15 colon): 0.81% (active)
growth (HT29 colon): -51.6% (active)
growth (SNB-75 CNS): -75.6% (active)
growth (SNB-19 CNS): 20.3%
growth (U251 CNS): -77.2% (active)
growth (PC-3 prostate): -61% (active)
growth (UACC-62 melanoma): 0.976% (active)
growth (LOX IMVI melanoma): -84.1% (active)
growth (SK-MEL-28 melanoma): 63.1%

COc1ccc(/C=C\c2cc(OC)c(OC)c(OC)c2)c(NS(=O)(=O)c2ccc(Cl)cc2)c1O
growth (DU-145 prostate): -13.3% (active)
growth (K-562 leukemia): 9.26% (active)
growth (MALME-3M melanoma): 58%
growth (MDA-MB-231 breast): 8.54% (active)
growth (RXF 393 renal): 37.2%
growth (SF-268 CNS): 16.2%
growth (SF-295 CNS): 0.936% (active)
growth (SF-539 CNS): 2.9% (active)
growth (UACC-257 melanoma): 39.1%
growth (M14 melanoma): 12.8%
growth (HT29 colon): 17.1%
growth (SNB-75 CNS): 18.9%
growth (SNB-19 CNS): 53.4%
growth (U251 CNS): 12.3%
growth (PC-3 prostate): 26.1%
growth (SK-MEL-5 melanoma): -1.82% (active)
growth (UACC-62 melanoma): 40.9%
growth (LOX IMVI melanoma): 10.7%
growth (SK-MEL-28 melanoma): 60.3%

Clc1cccc(NCOOC2(OOCNc3cccc(Cl)c3)CCCCC2)c1
growth (DU-145 prostate): 73.3%
growth (K-562 leukemia): -41% (active)
growth (MALME-3M melanoma): 74.5%
growth (MDA-MB-231 breast): 81.7%
growth (RXF 393 renal): 108%
growth (SF-268 CNS): 73.1%
growth (SF-295 CNS): 74.8%
growth (SF-539 CNS): 16.4%
growth (UACC-257 melanoma): 87.7%
growth (M14 melanoma): 60.4%
growth (HCT-15 colon): 70.2%
growth (HT29 colon): 74.5%
growth (SNB-19 CNS): 90.2%
growth (U251 CNS): 61.4%
growth (PC-3 prostate): 77.6%
growth (SK-MEL-5 melanoma): 71.4%
growth (UACC-62 melanoma): 34.3%
growth (LOX IMVI melanoma): -86.1% (active)
growth (SK-MEL-28 melanoma): 100%

Clc1ccc(N2COOC3(OOC2)C2CC4CC(C2)CC3C4)cc1
growth (DU-145 prostate): 85%
growth (K-562 leukemia): 29.9%
growth (MALME-3M melanoma): 26.3%
growth (MDA-MB-231 breast): 82.9%
growth (RXF 393 renal): 101%
growth (SF-268 CNS): 58.1%
growth (SF-295 CNS): 70.6%
growth (SF-539 CNS): 23.5%
growth (UACC-257 melanoma): 85.8%
growth (M14 melanoma): 65.9%
growth (HCT-15 colon): 64%
growth (HT29 colon): 60%
growth (SNB-19 CNS): 74.3%
growth (U251 CNS): 28.4%
growth (PC-3 prostate): 53.7%
growth (SK-MEL-5 melanoma): 55.5%
growth (UACC-62 melanoma): 39.4%
growth (LOX IMVI melanoma): -83.1% (active)
growth (SK-MEL-28 melanoma): 103%
